The campaign covered roughly 5,500 compounds. About 2,000 (36%) were called active. About 18% were inconclusive and are not listed. No stated cut-off is given here; in the data, active means normalized growth mostly below about 0.91 (no sharp cut-off); inconclusive means no clear call, values can overlap the other calls; inactive means mostly above about 0.92. Some of the results follow.
Test: chemical genetic growth profiling, strain panel (AID 1159580);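 further: tested at 20 µM; growth read once vehicle control cultures reached saturation at 30 °C; 1 = growth at the plate median or of vehicle wells; lower values mean less growth of the strain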
Conditions: growth OD

Measured: normalized growth

Cn1c([N+](=O)[O-])cnc1COC(N)=O
inactive: S. cerevisiae deletion strains, locus YJR075W, strain HOC1, active compounds read low 1.02 | S. cerevisiae deletion strains, locus YKL009W, strain mrt4, active compounds read low 1.01 | S. cerevisiae deletion strains, locus YKL068W, active compounds read low 0.991 | S. cerevisiae deletion strains, locus YKL085W, strain MDH1 (second series), active compounds read low 0.994 | S. cerevisiae deletion strains, locus YKL085W, strain MDH1, active compounds read low 0.994 | S. cerevisiae deletion strains, locus YKL160W, strain elf1, active compounds read low 1.02 | S. cerevisiae deletion strains, locus YKL190W, strain CNB1, active compounds read low 1 | S. cerevisiae deletion strains, locus YKR001C, strain vps1, active compounds read low 0.976 | S. cerevisiae deletion strains, locus YKR026C, strain gcn3, active compounds read low 0.998 | S. cerevisiae deletion strains, locus YKR091W, strain srl3, active compounds read low 0.998 | S. cerevisiae deletion strains, locus YLL001W, strain dnm1, active compounds read low 1.03 | S. cerevisiae deletion strains, locus YLL026W, active compounds read low 1 | S. cerevisiae deletion strains, locus YLL041C, strain sdh2, active compounds read low 0.993 | S. cerevisiae deletion strains, locus YLR027C, strain aat2, active compounds read low 1.01 | S. cerevisiae deletion strains, locus YLR039C, strain RIC1, active compounds read low 1.02 | S. cerevisiae deletion strains, locus YLR058C, strain SHM2, active compounds read low 1.01 | S. cerevisiae deletion strains, locus YLR102C, strain apc9, active compounds read low 0.986 | S. cerevisiae deletion strains, locus YLR113W, strain HOG1, active compounds read low 1.03 | S. cerevisiae deletion strains, locus YLR221C, strain rsa3, active compounds read low 0.978 | S. cerevisiae deletion strains, locus YLR258W, strain gsy2, active compounds read low 1.02 | S. cerevisiae deletion strains, locus YLR262C, strain YPT6 (second series), active compounds read low 1 | S. cerevisiae deletion strains, locus YLR262C, strain YPT6, active compounds read low 1.05 | S. cerevisiae deletion strains, locus YLR268W, strain sec22, active compounds read low 0.991 | S. cerevisiae deletion strains, locus YLR320W, strain mms22, active compounds read low 0.983 | S. cerevisiae deletion strains, locus YLR330W, strain CHS5, active compounds read low 1.01 | S. cerevisiae deletion strains, locus YLR342W, strain FKS1 (second series), active compounds read low 0.982 | S. cerevisiae deletion strains, locus YLR342W, strain FKS1, active compounds read low 0.998 | S. cerevisiae deletion strains, locus YLR357W, strain rsc2, active compounds read low 0.989 | S. cerevisiae deletion strains, locus YLR370C, strain arc18, active compounds read low 1.02 | S. cerevisiae deletion strains, locus YLR371W, strain rom2, active compounds read low 0.988 | S. cerevisiae deletion strains, locus YLR384C, strain iki3, active compounds read low 1 | S. cerevisiae deletion strains, locus YLR418C, strain cdc73, active compounds read low 0.962 | S. cerevisiae deletion strains, locus YML016C, strain PPZ1, active compounds read low 1 | S. cerevisiae deletion strains, locus YML032C, strain rad52, active compounds read low 0.984 | S. cerevisiae deletion strains, locus YML120C, strain ndi1, active compounds read low 0.999 | S. cerevisiae deletion strains, locus YML124C, strain tub3, active compounds read low 0.99 | S. cerevisiae deletion strains, locus YMR058W, strain fet3, active compounds read low 1.01 | S. cerevisiae deletion strains, locus YMR078C, strain ctf18, active compounds read low 0.983 | S. cerevisiae deletion strains, locus YMR125W, strain sto1, active compounds read low 0.991 | S. cerevisiae deletion strains, locus YMR129W, active compounds read low 1.01 | S. cerevisiae deletion strains, locus YMR205C, strain PFK2, active compounds read low 0.982 | S. cerevisiae deletion strains, locus YMR223W, strain ubp8, active compounds read low 0.994 | S. cerevisiae deletion strains, locus YMR231W, strain pep5, active compounds read low 1.01 | S. cerevisiae deletion strains, locus YMR263W, strain SAP30, active compounds read low 1.01 | S. cerevisiae deletion strains, locus YMR307W, strain GAS1, active compounds read low 0.981 | S. cerevisiae deletion strains, locus YNL067W, strain RPL9B, active compounds read low 1.01 | S. cerevisiae deletion strains, locus YNL071W, strain lat1, active compounds read low 1 | S. cerevisiae deletion strains, locus YNL153C, strain GIM3, active compounds read low 1.01 | S. cerevisiae deletion strains, locus YNL183C, strain NPR1, active compounds read low 0.957 | S. cerevisiae deletion strains, locus YNL209W, strain ssb2, active compounds read low 1.01 | S. cerevisiae deletion strains, locus YNL233W, strain BNI4, active compounds read low 1.01 | S. cerevisiae deletion strains, locus YNL248C, strain rpa49, active compounds read low 0.995 | S. cerevisiae deletion strains, locus YNL250W, strain rad50, active compounds read low 0.986 | S. cerevisiae deletion strains, locus YNL271C, strain bni1, active compounds read low 0.978 | S. cerevisiae deletion strains, locus YNL298W, strain CLA4, active compounds read low 0.988 | S. cerevisiae deletion strains, locus YNL307C, strain MCK1, active compounds read low 0.984 | S. cerevisiae deletion strains, locus YNL322C, strain KRE1 (second series), active compounds read low 1.02 | S. cerevisiae deletion strains, locus YNR049C, strain mso1, active compounds read low 1.01 | S. cerevisiae deletion strains, locus YNR052C, strain pop2, active compounds read low 0.989 | S. cerevisiae deletion strains, locus YOL006C, strain TOP1, active compounds read low 1.05 | S. cerevisiae deletion strains, locus YOL012C, strain htz1 0.743 | S. cerevisiae deletion strains, locus YOL147C, strain pex11, active compounds read low 0.981 | S. cerevisiae deletion strains, locus YOR001W, strain rrp6, active compounds read low 0.963 | S. cerevisiae deletion strains, locus YOR061W, strain CKA2, active compounds read low 1.01 | S. cerevisiae deletion strains, locus YOR069W, strain VPS5, active compounds read low 1 | S. cerevisiae deletion strains, locus YOR070C, strain gyp1, active compounds read low 0.996 | S. cerevisiae deletion strains, locus YOR080W, strain dia2, active compounds read low 1.01 | S. cerevisiae deletion strains, locus YOR083W, strain WHI5, active compounds read low 1.03 | S. cerevisiae deletion strains, locus YOR106W, strain vam3, active compounds read low 1.03 | S. cerevisiae deletion strains, locus YOR136W, strain idh2, active compounds read low 0.978 | S. cerevisiae deletion strains, locus YOR144C, strain elg1, active compounds read low 0.972 | S. cerevisiae deletion strains, locus YOR184W, strain ser1, active compounds read low 1.01 | S. cerevisiae deletion strains, locus YOR231W, strain MKK1, active compounds read low 0.997 | S. cerevisiae deletion strains, locus YOR265W, strain rbl2, active compounds read low 1 | S. cerevisiae deletion strains, locus YOR270C, strain vph1, active compounds read low 1 | S. cerevisiae deletion strains, locus YOR290C, strain snf2, active compounds read low 1.03 | S. cerevisiae deletion strains, locus YOR316C, strain cot1, active compounds read low 0.993 | S. cerevisiae deletion strains, locus YPL051W, strain arl3, active compounds read low 1.03 | S. cerevisiae deletion strains, locus YPL078C, strain atp4, active compounds read low 1.03 | S. cerevisiae deletion strains, locus YPL106C, strain sse1, active compounds read low 1.02 | S. cerevisiae deletion strains, locus YPL240C, strain hsp82, active compounds read low 1.01 | S. cerevisiae deletion strains, locus YPL241C, strain CIN2, active compounds read low 1.01 | S. cerevisiae deletion strains, locus YPL256C, strain CLN2, active compounds read low 0.999 | S. cerevisiae deletion strains, locus YPR119W, strain clb2, active compounds read low 0.981 | S. cerevisiae deletion strains, locus YPR141C, strain kar3, active compounds read low 0.983 | S. cerevisiae deletion strains, locus YPR163C, strain tif3, active compounds read low 0.99 | S. cerevisiae deletion strains, locus YPR167C, strain met16, active compounds read low 0.992 | S. cerevisiae deletion strains, strain wtn01, active compounds read low 0.984 | S. cerevisiae strains, strain wild type, active compounds read low 1.01

— PubChem BioAssay AID1159580 (chemical genetic matrix, 2015)
